# Unmarked numbers belong to inactive results. Records with an inconclusive call do not appear. Where a call stands in place of a potency, no number is given. Calls of active or inactive are those of the source. Calls come from the whole dose curve.
# Legend:
# [1] = target: Acetylcholinesterase (Homo sapiens) (UniProt P22303); assay: Acetylcholinesterase (AChE) small molecule antagonists: colormetric cell-based qHTS assay (AID 1347395); note: nearly all actives have a fitted effect of over 30% in size
# Chain of Acetylcholinesterase (Homo sapiens) (P22303 whole entry, looked up): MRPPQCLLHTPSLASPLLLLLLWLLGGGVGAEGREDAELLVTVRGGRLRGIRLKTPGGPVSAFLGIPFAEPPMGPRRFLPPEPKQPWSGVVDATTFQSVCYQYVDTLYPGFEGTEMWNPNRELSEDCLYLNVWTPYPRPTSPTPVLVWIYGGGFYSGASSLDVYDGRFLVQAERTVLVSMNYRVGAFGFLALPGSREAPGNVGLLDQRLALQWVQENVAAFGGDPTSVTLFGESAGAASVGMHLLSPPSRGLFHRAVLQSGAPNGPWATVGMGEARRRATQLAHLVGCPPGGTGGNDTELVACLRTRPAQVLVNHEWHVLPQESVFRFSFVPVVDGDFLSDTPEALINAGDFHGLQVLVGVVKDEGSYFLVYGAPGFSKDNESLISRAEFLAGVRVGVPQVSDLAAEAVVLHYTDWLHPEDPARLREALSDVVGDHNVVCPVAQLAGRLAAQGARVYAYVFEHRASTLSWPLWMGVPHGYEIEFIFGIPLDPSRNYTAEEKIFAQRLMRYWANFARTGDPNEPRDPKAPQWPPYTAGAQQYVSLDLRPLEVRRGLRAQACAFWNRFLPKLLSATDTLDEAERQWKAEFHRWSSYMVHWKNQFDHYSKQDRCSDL
# In short: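 AChE inhibition read colorimetrically via DTNB–thiocholine in SH-SY5Y cells. Compound 30 min, substrate 90 min, both 37 C.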
# [2] = target: Acetylcholinesterase (Homo sapiens) (UniProt P22303); assay: Acetylcholinesterase (AChE) small molecule antagonists: enzyme-based qHTS assay (AID 1347397); details: Potency: AChE enzyme activity inhibition; outcome: AChE enzyme activity inhibition; note: nearly all actives have a fitted effect of over 55% in size
# In short: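 First, recombinant human AChE (50 mU/mL as dispensed) received test compound or DMSO. Second, plates stood 30 min at room temperature. Third, DTNB and acetylthiocholine were added, followed by 10 min at room temperature and colorimetric detection.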
# [3] = target: Acetylcholinesterase (Homo sapiens) (UniProt P22303); assay: Acetylcholinesterase (AChE) small molecule antagonists: fluorescence cell-based qHTS assay (AID 1347398); details: Potency: AChE activity; outcome: AChE activity; note: nearly all actives have a fitted effect of over 50% in size
# In short: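 Homogeneous quantitative HTS format. SH-SY5Y cells seeded at 2,000 per well settle overnight at 37 C. Compound pretreatment runs 30 min (37 C, 5% CO2); substrate/probe mix then reacts 40 min at RT before reading 490/520 nm.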
# [4] = target: Acetylcholinesterase (Homo sapiens) (UniProt P22303); assay: Acetylcholinesterase (AChE) small molecule antagonists: enzyme-based qHTS assay with human liver microsomes (AID 1347399); details: Potency: qHTS inhibition; outcome: qHTS inhibition; note: nearly all actives have a fitted effect of over 60% in size
# In short: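 Recombinant human AChE (50 mU/mL in the enzyme mix) and human liver microsomes (0.25 mg/mL final) were preincubated with compound and NADPH (0.25 mg/mL final) for 30 min at 37 C. Acetylthiocholine/DTNB was then added; thiocholine was read colorimetrically after 10 min at room temperature.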
# Potency is the fitted concentration of half-maximal effect.
SMILES,Potency [1],Potency [2],Potency [3],Potency [4],"activity, negative = inhibition [1]","activity change, negative = inhibition [2]","activity change, negative = inhibition [3]","activity change, negative = inhibition [4]"
Nc1ccc(NC(=O)c2ccc(N)cc2)cc1,inactive,inactive,inactive,inactive,,,,
CN(C)c1ccc(N=Nc2ccccc2C(=O)O)cc1,inactive,inactive,inactive,inactive,,,,
Nc1ccc(C(=O)OCCCOC(=O)c2ccc(N)cc2)cc1,inactive,inactive,inactive,inactive,,,,
Cc1cnc(C)c(C)n1,inactive,inactive,inactive,inactive,,,,
O=c1[nH]ncc2ccccc12,inactive,inactive,inactive,inactive,,,,
O=C(Nc1ccccc1)c1ccccc1O,inactive,inactive,inactive,inactive,,,,
CCC(C)N(C)C(=O)c1cc2ccccc2c(-c2ccccc2Cl)n1 (configuration not stated),inactive,inactive,inactive,inactive,,,,
CCCC(=O)OCCc1ccccc1,inactive,inactive,inactive,inactive,,,,
C/C=C(\C)C#N,inactive,inactive,inactive,inactive,,,,
CC(S)C(=O)NCC(=O)O (configuration not stated),inactive,inactive,inactive,inactive,,,,
CC(C)[N+](C)(C)CC(O)COc1cccc2ccccc12 (configuration not stated),inactive,inactive,inactive,inactive,,,,
Cc1cc(-n2nc3ccc(Cl)cc3n2)c(O)c(C(C)(C)C)c1,inactive,inactive,inactive,inactive,,,,
Nc1nnc(-c2ccc([N+](=O)[O-])o2)o1,inactive,inactive,inactive,inactive,,,,
CCO[Si](CCC1CCC2OC2C1)(OCC)OCC (configuration not stated),inactive,inactive,inactive,inactive,,,,
CN1[C@@H]2CC[C@H]1CC(OC(=O)C(O)c1ccccc1)C2 (some centres not stated),inactive,inactive,inactive,inactive,,,,
NC(Cc1ccc(Cl)cc1)C(=O)O (configuration not stated),,,,,1.17% [at 0.435 µM],0.0464% [at 0.435 µM],9.18% [at 0.439 µM],-1.76% [at 0.435 µM]
OCCN1CCOCC1,inactive,inactive,inactive,inactive,,,,
CCOC(=O)CC(=O)c1cc(F)c(Cl)nc1Cl,inactive,inactive,inactive,inactive,,,,
CC(C)CCCC(C)CC=O (configuration not stated),inactive,inactive,inactive,inactive,,,,

SMILES,Potency [1],Potency [2],Potency [3],Potency [4],"activity, negative = inhibition [1]","activity change, negative = inhibition [2]","activity change, negative = inhibition [3]","activity change, negative = inhibition [4]"
O=S(=O)(O)CCN1CCN(CCO)CC1,inactive,inactive,inactive,inactive,,,,
CCN(CC)CCOc1ccc2c(c1)C(=O)c1cc(OCCN(CC)CC)ccc1-2,776 nM (active),1550 nM (active),550 nM (active),5490 nM (active),,,,
COc1ccccc1N1CCN(CCCNc2cc(=O)n(C)c(=O)n2C)CC1,inactive,inactive,inactive,inactive,,,,
CCn1nc(Cc2ccccc2)cc1C1CCN(C[C@H]2C[C@H](N(C)[C@@H](C(=O)O)C(C)C)C[C@@H]2c2cccc(F)c2)CC1,inactive,inactive,inactive,inactive,,,,
C1=COCCC1,inactive,inactive,inactive,inactive,,,,
O=C(CO)[C@@H](O)[C@H](O)[C@@H](O)CO,inactive,inactive,inactive,inactive,,,,
CCCCCCCCN1CCCC1=O,inactive,inactive,inactive,inactive,,,,
NC(=O)CCCCC(N)=O,inactive,inactive,inactive,inactive,,,,
COc1ccc(COC=O)cc1,inactive,inactive,inactive,inactive,,,,
COc1c(Br)cc(Br)c(C)c1Br,inactive,inactive,inactive,inactive,,,,
CCOC(=O)CC(C)O (configuration not stated),inactive,inactive,inactive,inactive,,,,
CCCCCCCCCCCCCCCCCC(=O)OCCCCCCCCCCCCCC(C)C,inactive,inactive,inactive,inactive,,,,
O=S(=O)(O)c1ccc2cc(O)c(S(=O)(=O)O)cc2c1,inactive,inactive,inactive,inactive,,,,
O=C(NN1CCCC1)NS(=O)(=O)c1ccc(Cl)cc1,inactive,inactive,inactive,inactive,,,,
CO/N=C(\C(=O)N[C@@H]1C(=O)N2C(C(=O)O)=C(CSc3nc(=O)c(O)nn3C)CS[C@H]12)c1csc(N)n1,inactive,inactive,inactive,inactive,,,,
CCOC(=O)C(C)Oc1ccc(Oc2nc3ccc(Cl)cc3o2)cc1 (configuration not stated),inactive,inactive,inactive,inactive,,,,
CCCCOc1ccc(CC(=O)NO)cc1,inactive,inactive,inactive,inactive,,,,
C#CCOC(=O)[C@@H](C)Oc1ccc(Oc2ncc(Cl)cc2F)cc1,inactive,inactive,inactive,inactive,,,,
CN(C)CCc1c[nH]c2ccc(CS(=O)(=O)N3CCCC3)cc12,inactive,inactive,inactive,inactive,,,,
